Two sequences from US20200347384, “Screening artificial nucleic acids by particle display” (THE REGENTS OF THE UNIVERSITY OF CALIFORNIA, published 2020) can be followed below.

Experiment [1] addresses T1, HIV-1 reverse transcriptase (HIV RT) (Human immunodeficiency virus, UniProt P03366;P03366 P03366:600-1159,P03366:600-1039). The experiment is described as follows: MST; two 5' flanking nucleotides deleted. The following applies: tags: His-tag (inferred from Ni-NTA immobilisation); XNA; TNA at all positions.
Experiment [2] concerns the target T1, HIV-1 reverse transcriptase (HIV RT). Briefly: MST; five 3' flanking nucleotides deleted. The following applies: tags: His-tag (inferred from Ni-NTA immobilisation); XNA; TNA at all positions.

As for TAGTAAATTGATTTAAAAATTTCATAAATGCTACATAA, the binding signal in experiment [1] was ~3 fold reduction in affinity. Consider AATAGTAAATTGATTTAAAAATTTCATAAATGCTA, for which the binding signal in experiment [2] is ~3 fold reduction in affinity.
